Reference: PubChem BioAssay (EPA / NIEHS)
Results filed as inconclusive are left out. Activity calls are given as the source filed them. Rule for the calls, unless noted: active = hit-call score of the fitted dose curve at least 0.9, where 1 is the maximum; inactive = score below 0.9.

Columns and labels:
[1] = molecular target: human Vitamin D Receptor (VDR), VDR (gene 7421) (UniProt P11473); assay: ATG_VDR_TRANS: Attagene TRANS-FACTORIAL HepG2 Assay for human Vitamin D Receptor (VDR) (AID 2283022; active = hit-call score of the fitted dose curve at least 0.9, where 1 is the maximum)
Chain of human Vitamin D Receptor (VDR), VDR (gene 7421) (P11473 whole entry, looked up, the tested form may be a part): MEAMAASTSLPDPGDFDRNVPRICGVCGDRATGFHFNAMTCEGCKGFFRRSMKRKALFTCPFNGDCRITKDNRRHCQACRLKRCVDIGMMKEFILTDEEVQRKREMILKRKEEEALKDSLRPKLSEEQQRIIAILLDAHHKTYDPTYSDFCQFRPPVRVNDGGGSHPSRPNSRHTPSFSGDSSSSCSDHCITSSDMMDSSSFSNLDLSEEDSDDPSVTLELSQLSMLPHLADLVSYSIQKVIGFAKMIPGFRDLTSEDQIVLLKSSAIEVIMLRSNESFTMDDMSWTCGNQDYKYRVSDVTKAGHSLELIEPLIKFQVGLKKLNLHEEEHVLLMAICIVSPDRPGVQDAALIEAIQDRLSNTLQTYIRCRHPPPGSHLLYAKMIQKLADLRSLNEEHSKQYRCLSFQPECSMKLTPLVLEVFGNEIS
In short: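 HepG2 cells were transiently transfected with multiple GAL4-UAS reporter units, so signal reflects exogenous chimeric receptor-Gal4 activity. After 24 h compound exposure, reporter mRNA was measured by RT-PCR, fluorescent labelling and capillary electrophoresis, fitted for gain of signal versus DMSO.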

[2] = BSK_3C_SRB: Viability Assessment in the BioMAP Diversity Plus: 3C Assay (AID 2283023); details: primary human endothelial cells (HUVEC);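 note: fitted both ways against DMSO so a hit may be signal rise or drop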
In short: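 Primary human umbilical vein endothelial cells in the 3C system were read 24 h after compound dosing. Total protein was stained with 0.1% sulforhodamine B after 10% TCA fixation and read at 560 nm, with bidirectional fitting against DMSO as baseline.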

[3] = read-out: Matrix Metallopeptidase 1 (MMP1), MMP1 (gene 4312); assay: BSK_BE3C_MMP1: BioMAP Diversity Plus: BE3C Assay for Matrix Metallopeptidase 1 (MMP1) Biomarker Activity (AID 2283024); details: primary human bronchial epithelial cells; actives raise or lower the signal
In short: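 Human primary bronchial epithelial cells (BE3C system) dosed for 24 h; MMP-1 quantified by ELISA. Bidirectional fit against DMSO; cytotoxicity tracked in parallel cultures by SRB total-protein staining.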

[4] = BSK_3C_Vis: BioMAP Diversity Plus: 3C Assay for Morphology Visualization (AID 2283025); details: primary human endothelial cells (HUVEC);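 note: fitted both ways so gain or loss versus DMSO counts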;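 for AC50: light microscopy image of cell morphology used as background control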
In short: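 Human umbilical vein endothelial cell morphology was inspected by light microscopy 24 h after chemical dosing; scored bidirectionally relative to DMSO.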

[5] = read-out: Pselectin, SELP (gene 6403); assay: BSK_4H_Pselectin: BioMAP Diversity Plus: 4H Assay for Pselectin Biomarker Activity (AID 2283026); details: primary human endothelial cells (HUVEC); actives raise or lower the signal
In short: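 Primary human umbilical vein endothelial cells were treated 24 h, and cell-surface P-selectin was then quantified by ELISA. Bidirectional fit versus DMSO; cytotoxicity checked in parallel cultures by SRB total-protein staining.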

[6] = BSK_BE3C_SRB: Viability Assessment in the BioMAP Diversity Plus: BE3C Assay (AID 2283028); details: primary human bronchial epithelial cells;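 for AC50: fitted both ways so AC50 may mark signal gain or loss versus DMSO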
In short: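 Human primary bronchial epithelial cells were exposed to test chemicals for 24 h. Total protein in parallel cultures was then measured by staining with 0.1% sulforhodamine B after 10% TCA fixation, with absorbance read at 560 nm. Activity was fitted bidirectionally against DMSO.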

[7] = read-out: Thrombomodulin, THBD (gene 7056); assay: BSK_3C_Thrombomodulin: BioMAP Diversity Plus: 3C Assay for Thrombomodulin Biomarker Activity (AID 2283029); details: primary human endothelial cells (HUVEC); actives raise or lower the signal
In short: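 Human umbilical vein endothelial cells were exposed to chemicals for 24 h; cell-surface thrombomodulin quantified by ELISA, with bidirectional fitting against DMSO baseline.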

[8] = read-out: Urokinase-type plasminogen activator receptor (uPAR), PLAUR (gene 5329); assay: BSK_4H_uPAR: BioMAP Diversity Plus: 4H Assay for Urokinase-type plasminogen activator receptor (uPAR) Biomarker Activity (AID 2283030); details: primary human endothelial cells (HUVEC); actives raise or lower the signal
In short: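 Primary human umbilical vein endothelial cells were exposed to chemical for 24 h before cell-surface uPAR was quantified by ELISA. Activity was fitted bidirectionally against the DMSO negative control baseline.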

[9] = read-out: Vascular endothelial growth factor receptor 2 (Homo sapiens) (UniProt P35968); assay: BSK_4H_VEGFRII: BioMAP Diversity Plus: 4H Assay for Vascular endothelial growth factor receptor 2 (VEGFR2) Biomarker Activity (AID 2283031); details: primary human endothelial cells (HUVEC); actives raise or lower the signal;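 for AC50: cell-surface VEGFR2 protein level quantified by ELISA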
In short: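 Primary human umbilical vein endothelial cells in the BioMAP 4H system were dosed with test chemical, and 24 h later VEGFRII was measured by ELISA. Activity was fitted bidirectionally against DMSO as negative control and baseline.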

[10] = read-out: Human Leukocyte Antigen - DR isotype (HLADR), HLA-DRA (gene 3122); assay: BSK_BE3C_HLADR: BioMAP Diversity Plus: BE3C Assay for Human Leukocyte Antigen - DR isotype (HLADR) Biomarker Activity (AID 2283032); details: primary human bronchial epithelial cells; actives raise or lower the signal
In short: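 Human primary bronchial epithelial cells (BE3C system) exposed to compound for 24 hours; cell-surface HLA-DR measured by ELISA, fitted bidirectionally relative to DMSO. Total protein by SRB in parallel cultures tracked cytotoxicity.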

[11] = read-out: Vascular cell adhesion molecule 1 (VCAM1), VCAM1 (gene 7412); assay: BSK_4H_VCAM1: BioMAP Diversity Plus: 4H Assay for Vascular cell adhesion molecule 1 (VCAM1) Biomarker Activity (AID 2283033); details: primary human endothelial cells (HUVEC); actives raise or lower the signal
In short: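 Primary human umbilical vein endothelial cells, 4H stimulation system, treated for 24 h; cell-surface VCAM-1 quantified by ELISA. Bidirectional fitting against DMSO; cytotoxicity tracked by SRB total-protein staining in parallel cultures.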

[12] = read-out: Interferon-gamma inducible Protein 10 (IP10), CXCL10 (gene 3627); assay: BSK_BE3C_IP10: BioMAP Diversity Plus: BE3C Assay for Interferon-gamma inducible Protein 10 (IP10) Biomarker Activity (AID 2283034); details: primary human bronchial epithelial cells; actives raise or lower the signal
In short: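 Primary human bronchial epithelial cells, with IP-10 measured by ELISA 24 hours after chemical dosing. Bidirectional fit against DMSO; cytotoxicity checked by SRB total protein staining in parallel cultures.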

[13] = read-out: Monokine induced gamma interferon (MIG), CXCL9 (gene 4283); assay: BSK_BE3C_MIG: BioMAP Diversity Plus: BE3C Assay for Monokine induced gamma interferon (MIG) Biomarker Activity (AID 2283035); details: primary human bronchial epithelial cells; actives raise or lower the signal
In short: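 ELISA read-out of MIG in human lung bronchial epithelial primary cultures, 24 h post-dosing. Bidirectional curve fit vs DMSO baseline.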

[14] = read-out: Transforming growth factor beta 1 (TGFb1), TGFB1 (gene 7040); assay: BSK_BE3C_TGFb1: BioMAP Diversity Plus: BE3C Assay for Transforming growth factor beta 1 (TGFb1) Biomarker Activity (AID 2283036); details: primary human bronchial epithelial cells; actives raise or lower the signal
In short: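 Primary human bronchial epithelial cells dosed with chemical; TGF-b1 measured by ELISA 24 h after dosing. Bidirectional curve fitting against DMSO negative control; SRB total-protein staining in parallel cultures gauged cytotoxicity.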

[15] = read-out: Plasminogen activator inhibitor-1 (PAI1), SERPINE1 (gene 5054); assay: BSK_BE3C_PAI1: BioMAP Diversity Plus: BE3C Assay for Plasminogen activator inhibitor-1 (PAI1) Biomarker Activity (AID 2283037); details: primary human bronchial epithelial cells; actives raise or lower the signal
In short: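 Primary human bronchial epithelial cells (BE3C system) exposed 24 h; PAI-1 quantified by ELISA. Parallel sulforhodamine B staining of total protein flags cytotoxicity. Bidirectional fit versus DMSO.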

[16] = read-out: urokinase plasminogen activator (uPA), PLAU (gene 5328); assay: BSK_BE3C_uPA: BioMAP Diversity Plus: BE3C Assay for urokinase plasminogen activator (uPA) Biomarker Activity (AID 2283038); details: primary human bronchial epithelial cells; actives raise or lower the signal
In short: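 Human primary bronchial epithelial cells were exposed to chemical for 24 h, then uPA levels were measured by ELISA. Responses were fitted bidirectionally against DMSO as negative control and baseline. Parallel SRB staining of total protein gauged overt cytotoxicity.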

[17] = read-out: Urokinase-type plasminogen activator receptor (uPAR), PLAUR (gene 5329); assay: BSK_BE3C_uPAR: BioMAP Diversity Plus: BE3C Assay for Urokinase-type plasminogen activator receptor (uPAR) Biomarker Activity (AID 2283039); details: primary human bronchial epithelial cells; actives raise or lower the signal
In short: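 Primary human bronchial epithelial cells dosed for 24 h; uPAR quantified by ELISA with bidirectional fitting against DMSO. Overt cytotoxicity assessed in parallel cultures by SRB total-protein staining (0.1% SRB, 560 nm).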

[18] = read-out: Interleukin-6 (IL6), IL6 (gene 3569); assay: BSK_CASM3C_IL6: BioMAP Diversity Plus: CASM3C Assay for Interleukin-6 (IL6) Biomarker Activity for (AID 2283040); details: primary human coronary artery smooth muscle cells; actives raise or lower the signal
[19] = read-out: Tissue plasminogen activator (tPA), PLAT (gene 5327); assay: BSK_BE3C_tPA: BioMAP Diversity Plus: BE3C Assay for Tissue plasminogen activator (tPA) Biomarker Activity (AID 2283041); details: primary human bronchial epithelial cells; actives raise or lower the signal
In short: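 Primary human bronchial epithelial cells in the BE3C system, exposed to compound for 24 h. tPA was quantified by ELISA; DMSO served as baseline, with gain or loss of signal fitted. Cytotoxicity checked in parallel cultures by SRB total-protein staining.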

[20] = BSK_4H_SRB: Viability Assessment in the BioMAP Diversity Plus: 4H Assay (AID 2283027); details: primary human endothelial cells (HUVEC);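 for AC50: curves fitted both ways versus DMSO so AC50 may be loss or gain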
In short: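 Human umbilical vein endothelial cells were dosed with chemical and, after 24 h, fixed with 10% TCA, stained with 0.1% sulforhodamine B, and read at 560 nm to give total protein as a cytotoxicity measure. Bidirectional fitting relative to DMSO control.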

Measured: AC50

COc1cc(-c2nc(NC(=O)c3cc4cc(C)cc(C)c4n3CC(=O)O)sc2CCC2CCCCC2)c(OC)cc1Cl
inactive: [1]
active: [2] 2.92 µM | [3] 4.37 µM | [4] 4.08 µM | [5] 3.63 µM | [6] 3.12 µM | [7] 23.6 µM | [8] 4.62 µM | [9] 4.37 µM | [10] 1.25 µM | [11] 4.36 µM | [12] 1.3 µM | [13] 1.56 µM | [14] 4.38 µM | [15] 0.877 µM | [16] 1.03 µM | [17] 4.47 µM | [18] 4.7 µM | [19] 0.969 µM

COc1cc(S(=O)(=O)O)c(C)cc1N=Nc1c(O)ccc2cc(S(=O)(=O)O)ccc12
not listed: [20]
inactive: all other assays above

CCCCC(CC)COC(=O)CC(C(=O)OCC(CC)CCCC)S(=O)(=O)O (stereo not drawn)
inactive: [1] | [7] | [9] | [18]
active: [2] 31.2 µM | [3] 10.2 µM | [4] 37.5 µM | [5] 32.2 µM | [20] 38 µM | [6] 6.46 µM | [8] 39 µM | [10] 7.52 µM | [11] 34.5 µM | [12] 7.16 µM | [13] 8.91 µM | [14] 6.71 µM | [15] 11.5 µM | [16] 11.1 µM | [17] 11.9 µM | [19] 11.6 µM

CN1CCN(Cc2cc(-c3ccc4[nH]c(=O)oc4c3)co2)[C@@H](c2ccc(F)cc2)C1
active: [2] 28.2 µM | [5] 17.6 µM | [8] 11.3 µM | [19] 3.27 µM
not listed: [4] | [17]
inactive: all other assays above

O=[N+]([O-])C(CO)(CO)CO
not listed: [14]
inactive: all other assays above

CCCCCCCC=O
not listed: [14]
inactive: all other assays above

O=C(O)Cc1ccccc1Nc1c(Cl)cccc1Cl
not listed: [4] | [17]
inactive: all other assays above

CCCCCCCCCCCC(=O)OC
not listed: [17]
inactive: all other assays above

C[C@]12C=CC(=O)C=C1CC[C@@H]1[C@@H]2C(=O)C[C@@]2(C)[C@H]1CC[C@]2(O)C(=O)CO
active: [18] 0.704 µM
inactive: all other assays above

CN1CCCC1=O
not listed: [20]
inactive: all other assays above

COc1cccc2c1C(=O)c1c(O)c3c(c(O)c1C2=O)C[C@@](O)(C(=O)CO)C[C@@H]3O[C@H]1C[C@H](N)[C@H](O)[C@H](C)O1
inactive: [1]

CCCCN(CCCC)CCCC
not listed: [17] | [20]
inactive: all other assays above

Cc1cccc([N+](=O)[O-])c1C
not listed: [14]
inactive: all other assays above
